About 79,000 compounds went through this panel and 15% of them were active in at least one assay; those are over-represented in the sample as a whole. Active and inactive are the calls of the source. Rule as the data show it: active = growth inhibition above about 70%; inactive = the rest.
How the values were obtained:
[1] = NCI Yeast Anticancer Drug Screen. Data for the rad50 strain (AID 155);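 also: 0% = growth of vehicle-only cultures of the same strain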; conditions: S. cerevisiae rad50 strain growth inhibition, stronger effect = higher value
Procedure, shortened: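 DNA repair mutant yeast, compound exposure, growth read-out; inhibition is taken relative to vehicle.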

[2] = NCI Yeast Anticancer Drug Screen. Data for the mec2-1 strain (AID 157); conditions: S. cerevisiae mec2-1 strain, stronger effect = higher value
Procedure, shortened: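 Strain: mec2-1 (DNA repair/cell cycle alteration). Compound exposure, then growth measured; inhibition expressed relative to vehicle.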

[3] = NCI Yeast Anticancer Drug Screen. Data for the sgs1 mgt1 strain (AID 161);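 also: 0% = growth of cultures given vehicle only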; conditions: S. cerevisiae sgs1 mgt1 strain, stronger effect = higher value
Procedure, shortened: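 Genetically altered yeast, compound exposure, growth inhibition relative to vehicle.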

[4] = NCI Yeast Anticancer Drug Screen. Data for the cln2 rad14 strain (AID 165);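 also: 0% = growth equal to vehicle treated cultures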; conditions: S. cerevisiae cln2 rad14 strain, stronger effect = higher value
Procedure, shortened: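 Compounds are applied to the cln2 rad14 yeast strain, and growth is then compared with that of vehicle-treated cultures to give inhibition.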

[5] = NCI Yeast Anticancer Drug Screen. Data for the bub3 strain (AID 167); conditions: S. cerevisiae bub3 mutant strain, stronger effect = higher value
Procedure, shortened: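 In this screen, a yeast mutant lacking normal mitotic checkpoint function is challenged with compound. Relative growth versus vehicle gives the inhibition value.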

[6] = NCI Yeast Anticancer Drug Screen. Data for the mlh1 rad18 strain (AID 175); conditions: S. cerevisiae mlh1 rad18 strain growth inhibition, stronger effect = higher value
Procedure, shortened: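 Read-out is yeast growth inhibition, calculated against vehicle-only controls. The compound was applied to a strain engineered with DNA damage repair alterations.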

[7] = at 5.0 µM (retest, dose inferred, filed as 0.5)
[8] = at 50.0 µM (retest, dose inferred, filed as 5.0)

Measured: growth inhibition

C/C(=N\NC(N)=O)C(CN1CCCCC1)C(c1ccccc1)c1c(O)c2ccccc2oc1=O (stereo not given)
active: [1]; at 50.0 µM 82.7% | [2]; at 50.0 µM 83% | [3]; at 50.0 µM 87.6% | [4]; at 50.0 µM 72.8% | [5]; at 50.0 µM 79% | [6]; at 50.0 µM 81.5%
inactive: [1]; [7] 14% | [1]; [8] 14% | [2]; [7] 15% | [2]; [8] 15% | [3]; [7] 6% | [3]; [8] 6% | [4]; [7] 0% | [4]; [8] 0% | [5]; [7] 17% | [5]; [8] 17% | [6]; [7] 17% | [6]; [8] 17%

COc1ccccc1C(Cc1ccc(N2C(N)=NC(N)=NC2(C)C)cc1)C(=O)Nc1ccc(S(=O)(=O)F)cc1 (stereo not given)
active: [1]; at 50.0 µM 90.1% | [2]; at 50.0 µM 95% | [3]; at 50.0 µM 99.2% | [5]; at 50.0 µM 98.8% | [6]; at 50.0 µM 99%
inactive: [1]; [7] 3% | [1]; [8] 15% | [2]; [7] 12% | [2]; [8] 2% | [3]; [7] 1% | [3]; [8] 22% | [4]; [7] -2% | [4]; [8] -5% | [4]; at 50.0 µM 55.4% | [5]; [7] -3% | [5]; [8] -4% | [6]; [7] 2% | [6]; [8] 18%

O=[N+]([O-])c1ccc(N2CCOCC2)c2c1no[n+]2[O-]
active: [1]; [7] 98% | [1]; [8] 99% | [1]; at 50.0 µM 90.9% | [2]; [7] 99% | [2]; [8] 100% | [2]; at 50.0 µM 94% | [3]; [7] 94% | [3]; [8] 99% | [3]; at 50.0 µM 89% | [4]; [8] 99% | [4]; at 50.0 µM 74% | [5]; [7] 91% | [5]; [8] 99% | [5]; at 50.0 µM 92.2% | [6]; [7] 98% | [6]; [8] 99% | [6]; at 50.0 µM 84.2%
inactive: [4]; [7] 55%

CC(C)c1oc(=O)cc2c1C(O)C1OC(=O)C3(C)C(O)C4OC4C2(C)C13 (stereo not given)
inactive: [1]; [7] 8% | [1]; [8] 65% | [1]; at 50.0 µM 31.9% | [2]; [7] 10% | [2]; at 50.0 µM -10.8% | [3]; [7] 10% | [3]; at 50.0 µM 25.1% | [4]; [7] 19% | [4]; at 50.0 µM 15.9% | [5]; [7] 2% | [5]; at 50.0 µM 17.4% | [6]; [7] 11% | [6]; at 50.0 µM 18.4%
active: [2]; [8] 81% | [3]; [8] 72% | [4]; [8] 71% | [5]; [8] 76% | [6]; [8] 86%

CC(=O)C(CN(CC(C)C)CC(C)C)C(c1ccccc1)c1c(O)c2ccccc2oc1=O (stereo not given)
inactive: [1]; [7] 0% | [1]; [8] 0% | [2]; [7] -12% | [2]; [8] -12% | [3]; [7] -2% | [3]; [8] -2% | [4]; [7] -10% | [4]; [8] -10% | [5]; [7] -1% | [5]; [8] -1% | [6]; [7] 7% | [6]; [8] 7%
active: [1]; at 50.0 µM 80.1% | [2]; at 50.0 µM 73.7% | [3]; at 50.0 µM 85% | [4]; at 50.0 µM 83.2% | [5]; at 50.0 µM 78.8% | [6]; at 50.0 µM 81.9%

CCCCCCCC[N+]12CN3CN(CN(C3)C1)C2
inactive: [1]; [7] -5% | [1]; [8] -21% | [1]; at 50.0 µM 1.75% | [2]; [7] -2% | [2]; [8] -33% | [2]; at 50.0 µM 4.1% | [3]; [7] -6% | [3]; [8] -28% | [3]; at 50.0 µM 7.75% | [4]; [7] 2% | [4]; [8] -38% | [4]; at 50.0 µM 30.4% | [5]; [7] 1% | [5]; [8] -25% | [5]; at 50.0 µM 31.8% | [6]; [7] -1% | [6]; [8] -26% | [6]; at 50.0 µM 16.9%

CCNC(=O)OOC(C)(C)C
active: [1]; [8] 93% | [1]; at 50.0 µM 74.7% | [2]; [8] 83% | [3]; [8] 94% | [4]; [8] 77% | [5]; [8] 72% | [6]; [8] 96%
inactive: [1]; [7] 16% | [2]; [7] 6% | [2]; at 50.0 µM 19.7% | [3]; [7] 4% | [3]; at 50.0 µM -5.55% | [4]; [7] -2% | [4]; at 50.0 µM -17.8% | [5]; [7] -2% | [5]; at 50.0 µM 1.45% | [6]; [7] 19% | [6]; at 50.0 µM 21.7%

OC1C2[C@@H](O)CCCN2C[C@@H](O)[C@H]1O (stereo not given in full)
inactive: [1]; [7] 15% | [1]; [8] 21% | [1]; at 50.0 µM -45.2% | [2]; [7] 11% | [2]; [8] 13% | [2]; at 50.0 µM -59% | [3]; [7] 5% | [3]; [8] 14% | [3]; at 50.0 µM -34.5% | [4]; [7] 5% | [4]; [8] 20% | [4]; at 50.0 µM 8.4% | [5]; [7] 6% | [5]; [8] 8% | [5]; at 50.0 µM 4.95% | [6]; [7] 14% | [6]; [8] 58% | [6]; at 50.0 µM -15.3%

C[SH+]c1ccccc1N=Cc1ccccn1.C[SH+]c1ccccc1N=Cc1ccccn1.[Ni+2].[O-][Cl+3]([O-])([O-])[O-]
inactive: [1]; [7] -3% | [1]; [8] 11% | [2]; [7] -5% | [2]; [8] 5% | [3]; [7] -1% | [3]; [8] 12% | [4]; [7] 3% | [4]; [8] 7% | [4]; at 50.0 µM 58.2% | [5]; [7] -4% | [5]; [8] 2% | [6]; [7] 1% | [6]; [8] 16%
active: [1]; at 50.0 µM 99% | [2]; at 50.0 µM 97.2% | [3]; at 50.0 µM 99.5% | [5]; at 50.0 µM 98.8% | [6]; at 50.0 µM 98%

CN(C)c1ccc(N=Nc2cccc(C(=O)[O-])c2)cc1.CN(C)c1ccc(N=Nc2cccc(C(=O)[O-])c2)cc1.NC1CCCCC1N.O=[N+]([O-])O.[Pt+4]
inactive: [1]; [7] 1% | [2]; [7] 21% | [3]; [7] 23% | [4]; [7] 28% | [4]; at 50.0 µM 44.1% | [5]; [7] 45% | [6]; [7] 41%
active: [1]; [8] 98% | [1]; at 50.0 µM 91% | [2]; [8] 98% | [2]; at 50.0 µM 91.7% | [3]; [8] 99% | [3]; at 50.0 µM 93.2% | [4]; [8] 97% | [5]; [8] 98% | [5]; at 50.0 µM 81.5% | [6]; [8] 97% | [6]; at 50.0 µM 92%
